Measurements from PubChem BioAssay (NCATS).
Values joined by “and” are separate entries in the source; they are usually repeats but may differ in a detail not shown here. Equal entries are not always repeated. Results filed as inconclusive are left out. Entries that show only a call come without a potency. A structure can be active in one record and inactive in another. Active and inactive are the calls of the source. Calls follow the shape of the dose curve; as a rule, active = well fitted curve in the direction sought with a large enough effect; inconclusive = small, poorly fitted or top-dose-only effect, or another doubt; inactive = no such curve, though single readings can be large; an effect the other way counts as inactive or inconclusive.

How the values were obtained:
MKL-1 = experiment: qHTS assay to identify novel small-molecules to repurpose for Merkel cell carcinoma treatment (AID 1296009); details: MCC and control cell lines, CellTiter-Glo viability, 72 h; series mostly up to 46 µM; also: nearly all actives have a fitted effect of over 60% in size
Method in brief: (§1)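 Cells exposed to NPC (8-point) and MIPE (11-point) compound dilutions for 72 hr at 37 degree celsius; viability read by CellTiter-Glo luminescence, normalized to no-cell and DMSO in-plate controls.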

MKL-2 = experiment: as above; details: MCC and control cell lines, CellTiter-Glo viability, 72 h; series mostly up to 46 µM
Method in brief: as §1

NIH3T3 = experiment: as above; details: MCC and control cell lines, CellTiter-Glo viability, 72 h; at 44.8 µM (top of the series) unless noted
Method in brief: as §1

UISO = experiment: as above; details: MCC and control cell lines, CellTiter-Glo viability, 72 h; series mostly up to 46 µM
Method in brief: as §1

WaGa = experiment: as above; details: MCC and control cell lines, CellTiter-Glo viability, 72 h; series mostly up to 46 µM
Method in brief: as §1

C33A = experiment: Primary qHTS to identify gynecologic anti-cancer compounds using libraries of approved drugs and bioactive compounds (AID 1345084); details: Gynecologic cancer cell panel viability, ATPlite luminescence, 48 h; series mostly up to 57.5 µM; also: nearly all actives have a fitted effect of over 55% in size
Method in brief: (§2)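 Cytotoxicity screen measuring ATP content by luciferase luminescence. Each compound is applied at five concentrations for 48 h at 37 C with 5% CO2.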

CAOV3 = experiment: as above; details: Gynecologic cancer cell panel viability, ATPlite luminescence, 48 h; series mostly up to 57.5 µM
Method in brief: as §2

CASKI = experiment: as above; details: Gynecologic cancer cell panel viability, ATPlite luminescence, 48 h; series mostly up to 57.5 µM
Method in brief: as §2

Es-2 = experiment: as above; details: Gynecologic cancer cell panel viability, ATPlite luminescence, 48 h; series mostly up to 57.5 µM
Method in brief: as §2

HeLa = experiment: as above; details: Gynecologic cancer cell panel viability, ATPlite luminescence, 48 h; series mostly up to 57.5 µM
Method in brief: as §2
Potency is read from the fitted curve at half-maximal effect.

| Structure (SMILES) | Potency (MKL-1) | Potency (MKL-2) | outcome (NIH3T3) | Potency (UISO) | Potency (WaGa) | Potency (C33A) | Potency (CAOV3) | Potency (CASKI) | Potency (Es-2) | Potency (HeLa) | activity change, negative = cytotoxicity (MKL-1) | activity change, negative = cytotoxicity (WaGa) | activity change, negative = cytotoxicity (C33A) | activity change, negative = cytotoxicity (CASKI) | activity change, negative = cytotoxicity (Es-2) | activity change, negative = cytotoxicity (HeLa) |
| --- | --- | --- | --- | --- | --- | --- | --- | --- | --- | --- | --- | --- | --- | --- | --- | --- |
| Clc1ccc(C(Cn2ccnc2)OCc2ccc(Sc3ccccc3)cc2)c(Cl)c1 (stereo not drawn) | inactive | inactive | inactive | inactive | inactive | inactive | inactive | inactive | inactive | inactive | – | – | – | – | – | – |
| Nc1nc(OCc2ccccc2)c2[nH]cnc2n1 | inactive | inactive | inactive | inactive | inactive | – | – | – | – | – | – | – | – | – | – | – |
| CC(C)c1nc(CN(C)C(=O)N[C@H](C(=O)N[C@@H](Cc2ccccc2)C[C@H](O)[C@H](Cc2ccccc2)NC(=O)OCc2cncs2)C(C)C)cs1 | inactive | inactive | inactive | inactive | inactive | inactive | inactive | inactive | inactive | inactive | – | – | – | – | – | – |
| O=C(NCCO[N+](=O)[O-])c1cccnc1 | inactive | inactive | inactive | inactive | inactive | inactive | inactive | inactive | inactive | inactive | – | – | – | – | – | – |
| CC1=C(C)C(=O)C(C(CCCCCC(=O)O)c2ccccc2)=C(C)C1=O (stereo not drawn) | inactive | 23.7 µM (active) and inactive | inactive | inactive | inactive | inactive | inactive | inactive | inactive | inactive | – | – | – | – | – | – |
| CC(C)c1ccc2c(c1)c(SC(C)(C)C)c(CC(C)(C)C(=O)O)n2Cc1ccc(Cl)cc1 | inactive | inactive | inactive | inactive | inactive | – | – | – | – | – | – | – | – | – | – | – |
| O=C(O)CCNC(=O)c1ccc(N=Nc2ccc(O)c(C(=O)O)c2)cc1 | inactive | inactive | inactive | inactive | inactive | inactive | inactive | inactive | inactive | inactive | – | – | – | – | – | – |
| Oc1ccc(OCc2ccccc2)cc1 | inactive | inactive | inactive | inactive | inactive | inactive | inactive | inactive | inactive | inactive | – | – | – | – | – | – |
| O=C(CS(=O)Cc1ccco1)NCC=CCOc1cc(CN2CCCCC2)ccn1 (stereo not drawn) | inactive | inactive | inactive | inactive | inactive | – | – | – | – | – | – | – | – | – | – | – |
| N[C@@H](Cc1cc(I)c(Oc2cc(I)c(O)c(I)c2)c(I)c1)C(=O)O | inactive | inactive | inactive | inactive | inactive | inactive | inactive | inactive | inactive | inactive | – | – | – | – | – | – |
| O=C(NC(Cc1cc(=O)[nH]c2ccccc12)C(=O)O)c1ccc(Cl)cc1 (stereo not drawn) | inactive | inactive | inactive | inactive | inactive | inactive | inactive | inactive | inactive | inactive | – | – | – | – | – | – |
| CNC[C@@H](O)[C@@H](O)[C@H](O)[C@H](O)CO | inactive | inactive | inactive | inactive | inactive | – | – | – | – | – | – | – | – | – | – | – |
| COc1cc(OC)c(C(=O)CCCN2CCCC2)c(OC)c1 | inactive | inactive | inactive | inactive | inactive | inactive | inactive | inactive | inactive | inactive | – | – | – | – | – | – |
| CCN(CCO)CCCC(C)Nc1ccnc2cc(Cl)ccc12 (stereo not drawn) | 3.72 µM (active) | inactive | inactive [at 4.96 µM] | inactive | 2.35 µM (active) | – | – | – | – | – | 15.4% [at 4.84 µM] (inactive) | 15.3% [at 4.84 µM] (inactive) | 4.86% [at 6.55 µM] (inactive) and 0.75% [at 6.55 µM] (inactive) | 22.4% [at 6.55 µM] (inactive) and 10.4% [at 6.55 µM] (inactive) | -1.37% [at 6.55 µM] (inactive) and -0.815% [at 6.55 µM] (inactive) | 2.67% [at 6.55 µM] (inactive) and -11.2% [at 6.55 µM] (inactive) |
| Cc1cc(=O)c2c(O)c3c(O)cc(=O)c4c3c3c(cc(O)c1c23)C(C)(C)C=4O | inactive | inactive | – | inactive | inactive | 3.55 µM (active) | 4.47 µM (active) | 2 µM (active) | 3.16 µM (active) | 2.24 µM (active) | – | – | – | – | – | – |
| O=C(O)c1cn(-c2ccc(F)cc2)c2cc(N3CCNCC3)c(F)cc2c1=O | inactive | inactive | – | inactive | inactive | inactive | inactive | inactive | inactive | inactive | – | – | – | – | – | – |
| O=c1cc(N2CCOCC2)oc2c(-c3ccccc3)cccc12 | inactive | inactive | – | inactive | inactive | – | – | – | – | – | – | – | – | – | – | – |
| O=c1c(O)c(-c2cc(O)c(O)c(O)c2)oc2cc(O)cc(O)c12 | inactive | inactive | – | inactive | inactive | – | – | – | – | – | – | – | – | – | – | – |
| Nc1nc(Cl)nc2c1ncn2[C@H]1C[C@H](O)[C@@H](CO)O1 | 0.418 µM (active) | 418 nM (active) | – | 372 nM (active) | 0.418 µM (active) | – | – | – | – | – | – | – | – | – | – | – |
| CC(=O)NC[C@H]1CN(c2ccc(N3CCOCC3)c(F)c2)C(=O)O1 | inactive | inactive | – | inactive | inactive | inactive | inactive | inactive | inactive | inactive | – | – | – | – | – | – |
| CC(S)C(=O)NCC(=O)O (stereo not drawn) | inactive | inactive | – | inactive | inactive | inactive | inactive | inactive | inactive | inactive | – | – | – | – | – | – |
| Nc1ccc(S(N)(=O)=O)cc1 | inactive | inactive | inactive | inactive | inactive | inactive | – | inactive | inactive | inactive | – | – | – | – | – | – |
